Data from PubChem BioAssay (NCATS).
Inconclusive results are not listed. A call without a number means that no potency is given here. The source made the active and inactive calls. Calls come from the whole dose curve; as a rule, active = well fitted curve in the direction sought with a large enough effect; inconclusive = small, poorly fitted or top-dose-only effect, or another doubt; inactive = no such curve, though single readings can be large; an effect the other way counts as inactive or inconclusive. Where a SMILES comes first, the peptide text is derived from it. [ ]: non-standard residue; d: D form. ξ: configuration not given here. ξPhe(βξ-Me) = CC(c1ccccc1)C(N)C(=O)O; GABA = NCCCC(=O)O

biological target: Calcium and integrin-binding protein 1 (Homo sapiens) (UniProt Q99828); experiment: Confirmatory qHTS for Identification of Calcium Integrin Binding Protein 1 (CIB1) Competitor (AID 1508617); settings: CIB1 binding competition assay, biochemical qHTS; series mostly up to 114 µM; note: nearly all actives have a fitted effect of over 65% in size; note: potency is the fitted concentration of half-maximal effect
Summary of the method: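 FP competition: CIB1-GST (1 uM final) in 5 mM HEPES pH 7.4, 125 mM NaCl, 5 mM CaCl2, 0.01% Tween20 preincubated 15 min RT with compounds (up to 114 uM), then FITC-alphaIIb peptide (100 nM), 15 min RT; Ex 480/Em 540.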

Calcium and integrin-binding protein 1 (Homo sapiens), sequence (Q99828 whole entry, looked up): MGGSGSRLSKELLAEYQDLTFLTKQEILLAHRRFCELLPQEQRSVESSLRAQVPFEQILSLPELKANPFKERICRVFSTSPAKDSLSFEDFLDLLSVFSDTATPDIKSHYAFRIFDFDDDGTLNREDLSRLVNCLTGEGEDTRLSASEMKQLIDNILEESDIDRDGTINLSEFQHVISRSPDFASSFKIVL

Structure (SMILES)	Potency
CC[C@@H](c1ccc(F)c(F)c1)n1c(C(=O)OC)c(-c2ccno2)[nH]c1=S	inactive
OC[C@H]1O[C@@H](Oc2ccc(O)c3cccc(O)c23)[C@H](O)[C@@H](O)[C@@H]1O	11.2 µM (active)
CC(=O)c1c(O)cc2cccc3c2c1CC(C)(O)O3 (stereo not drawn)	39.8 µM (active)
CC(=O)c1c(O)cc2c(c1C)C(=O)CC(O)C2 (stereo not drawn)	inactive

biological target: Calcium and integrin-binding protein 1 (Homo sapiens) (UniProt Q99828); experiment: Primary qHTS for Identification of Calcium Integrin Binding Protein 1 (CIB1) Competitor (AID 1508620); settings: CIB1-GST / FITC-alphaIIb peptide fluorescence polarization; series mostly up to 57.7 µM;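 note: GST tagged CIB1 binding a fluorescein labelled alphaIIb integrin peptide tracer; top concentration of the series differs between compounds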
Summary of the method: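 CIB1-GST (1 uM final) and compound incubated 15 min at room temperature before adding FITC-alphaIIb peptide tracer (100 nM final). Competition for binding read by fluorescence polarization (ex 480, em 540) after another 15 min at room temperature.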

Structure (SMILES)	Potency
C=C1C[C@]23C[C@H]1CC[C@H]2[C@@]12C=C[C@H](O)[C@@](C)(C(=O)O1)[C@H]2[C@@H]3C(=O)O	inactive
C=C1CCC[C@]2(C)C[C@]3(O)OC(=O)C(C)=C3C[C@@H]12	inactive
C/C(=C\CO)CC/C=C(\C)C(=O)O[C@H]1[C@H](OC2OC=C(C(=O)O)C3CCC(C)(O)C23)O[C@H](CO)[C@@H](O)[C@@H]1O (stereo partly drawn)	inactive
CC1=C2[C@@H]([C@H](C)CC[C@H]2/C=C(\C)C(=O)O)[C@H](O)C1	inactive
COc1cc(C(O)C(CO)Oc2ccc(CCCO[C@@H]3O[C@@H](C)[C@H](O)[C@@H](O)[C@H]3O)cc2OC)ccc1O (stereo partly drawn)	inactive
CC(C)CC1NC(=O)C(C(C)c2ccccc2)NC(=O)C(C(C)C)NC(=O)C(C)NC(=O)CCCNC(=O)C(Cc2c[nH]c3ccccc23)NC(=O)C(C)NC1=O (stereo not drawn) (cyclo([GABA]AV[ξPhe(βξ-Me)]LAW); configuration not given here)	inactive
CC(=O)OC(CSC1CCC(=O)OC(C)CCC(=O)C1)C(=O)O (stereo not drawn)	inactive
NC(=O)[C@H]1CCCCc2c1[nH]c1ccc(Cl)cc21	inactive
C=C1C(OC(C)=O)C(=O)C2C(C)(C)C(OC(C)=O)CCC2(C)C1CC(OC(C)=O)/C(C)=C/COC(C)=O (stereo not drawn)	inactive
